Test system: human monocyte-derived macrophages (polarized)
Experiment: cell shape (eccentricity) Z-score vs DMSO control; higher = more elongated, M2-like morphology
Details: 5 µM; 24 h; macrophage state: M1-polarized (IFNg + TNFa), cytokines present during treatment
Experimental: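 Primary-screen hits were rescreened on polarized hMDMs with the differentiating cytokines (IL-4 + IL-13 or IFNg + TNFa) kept in the medium during treatment with compound at 5 uM for 24 h. The eccentricity Z-score vs DMSO wells is averaged over experiments.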

SMILES	cell shape (Z-score)
O=c1cc(-c2ccc(O)cc2)oc2cc(O)ccc12	2.2
CC(C)C[C@H](NC(=O)CNC(=O)c1cc(Cl)ccc1Cl)B(O)O	0.365
CCn1c(=O)c2c(nc(/C=C/c3ccc(OC)c(OC)c3)n2C)n(CC)c1=O	3.19
Cc1onc(-c2ccccc2)c1-c1ccc(S(N)(=O)=O)cc1	7.67
Nc1nc2ccc(OC(F)(F)F)cc2s1	-5.46
CC(N)C(=O)OC(C)(C)Cc1ccc(Cl)cc1 (stereo unspecified)	-2.3
CC1CNCCN1S(=O)(=O)c1cccc2cnccc12 (stereo unspecified)	-1.72
COc1cc(Nc2ncc(F)c(Nc3ccc4c(n3)NC(=O)C(C)(C)O4)n2)cc(OC)c1OC	-14.9
Nc1nc2c(ncn2COCCO)c(=O)[nH]1	-5.79
Cc1onc(-c2ccccc2Cl)c1C(=O)N[C@@H]1C(=O)N2[C@@H]1SC(C)(C)[C@@H]2C(=O)O	-5.49
COc1ccc([C@H]2CNC(=O)C2)cc1OC1CCCC1	-2.33
Cn1c([N+](=O)[O-])cnc1COC(N)=O	-4.21
Cc1[nH]c2ccccc2c1CCNCc1ccc(/C=C/C(=O)NO)cc1	6.17
COc1c(OC)c2occc2c2oc(=O)ccc12	-1.24
NC(N)=NCCNS(=O)(=O)c1cccc2cnccc12	-4.47
O=C(/C=C/c1cccc(S(=O)(=O)Nc2ccccc2)c1)NO	-3.19
COc1ccc(OC)c(-c2nnc3n2N=C(c2ccc(OC)c(OC)c2)CS3)c1	13.8
N#CC[C@H](C1CCCC1)n1cc(-c2ncnc3[nH]ccc23)cn1	1.19
CCc1cnn2c(NCc3ccc[n+]([O-])c3)cc(N3CCCC[C@H]3CCO)nc12	8
CC[C@H](Nc1ncnc2[nH]cnc12)c1nc2cccc(F)c2c(=O)n1-c1ccccc1	-16.8
COc1ccc(-c2cc(=O)c3c(O)cc(O)cc3o2)cc1O	3.77
CN1CCN(c2nc(C3=C(c4c[nH]c5ccccc45)C(=O)NC3=O)c3ccccc3n2)CC1	-0.285
CCCCOC(=O)c1ccc(N)cc1	-0.788

Same assay, conditions: 5 µM; 24 h; macrophage state: M2-polarized (IL-4 + IL-13), cytokines present during treatment

SMILES	cell shape (Z-score)
CC(=O)Oc1cc2c(c(C)c1OC(C)=O)CC=C1[C@@]2(C)CC[C@@]2(C)C3C[C@](C)(C(=O)O)CC[C@]3(C)CC[C@]12C (stereo partly specified)	-0.297
CCOc1nc2cccc(C(=O)OC(C)OC(=O)OC3CCCCC3)c2n1Cc1ccc(-c2ccccc2-c2nn[nH]n2)cc1 (stereo unspecified)	-2.81
Cc1cc(CC(C)CC(C)(C)C)n(O)c(=O)c1 (stereo unspecified)	0.506
CC(=O)O[C@@H]1C[C@H]2C(C)(C)C(=O)CC[C@]2(C)[C@H]2CC[C@@]3(C)[C@H](c4ccoc4)OC(=O)[C@H]4O[C@]43[C@@]21C	-5.73
O=C(Nc1ccc([N+](=O)[O-])cc1Cl)c1cc(Cl)ccc1O [Niclosamide.2mM]	-6.52
Oc1ccc(-c2nc(-c3ccc(F)cc3)c(-c3ccncc3)[nH]2)cc1	-2.38
CC(=O)OCCNC(=O)c1cccnc1	2.01
Cc1cc2nc3c(=O)[nH]c(=O)nc-3n(C)c2cc1C=O	6.26
O=C1c2c(O)ccc(O)c2C(=O)c2c(NCCNCCO)ccc(NCCNCCO)c21	-1.14
C=C(NC(=O)C(=C)NC(=O)c1csc(C2=N[C@@H]3c4csc(n4)[C@H]4NC(=O)c5csc(n5)[C@H]([C@](C)(O)[C@@H](C)O)NC(=O)[C@H]5CSC(=N5)/C(=C/C)NC(=O)[C@H]([C@@H](C)O)NC(=O)c5csc(n5)[C@]3(CC2)NC(=O)[C@H](C)NC(=O)C(=C)NC(=O)[C@H](C)NC(=O)[C@H]([C@@H](C)CC)N[C@@H]2C=Cc3c([C@H](C)O)cc(nc3[C@H]2O)C(=O)O[C@@H]4C)n1)C(N)=O	-11
CN1c2cc3c(cc2N=C(c2ccc(C(=O)O)cc2)c2ccccc21)C(C)(C)CCC3(C)C	-8.56
CCCC[C@@H](O)c1cc(OC)cc(=O)o1	-3.33
Nc1ccccc1NC(=O)c1ccc(CNC(=O)OCc2cccnc2)cc1	-0.828

Reference: the supplement of paper PMC7858590
